From PubChem BioAssay (NCI) come the findings set out here.

Some test systems named below: T-47D breast; BT-549 breast; MDA-MB-435 melanoma; SW-620 colon; HCT-116 colon; HCC-2998 colon; KM12 colon; MCF7 breast.
What all share (experiment): NCI-60 one-dose screen, 48 h (100 = growth as untreated, 0 = no growth, -100 = all killed)
Common to all, as to conditions: 10 µM unless noted

About 83,000 compounds went through this panel and 20% of them were active in at least one assay; those are over-represented in the sample as a whole.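 Compound tested at a single concentration for 48 hours in 96-well plates; a percent growth value below 10 was scored as active.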 Values without a mark were called inactive. Activity calls are given as the source filed them.

As for `COc1ccc(CNCCCN2C(=O)c3ccc4c5c(ccc(c35)C2=O)C(=O)N(CCCNCCCCNCCCN)C4=O)c(OC)c1OC`, the growth is -44.4% (active) in the assay with T-47D breast; 60.4% with BT-549 breast; -39.1% (active) with MDA-MB-435 melanoma; 10.8% with SW-620 colon; 6.94% (active) in the assay on HCT-116 colon; -3.52% (active) in the assay on HCC-2998 colon. In addition, the growth with KM12 colon is 21.2%.

On to `COc1ccc(C(=O)N2NC(=O)/C(=C/c3ccc(Br)cc3)N=C2c2ccccc2)cc1`, for which the growth is 85.6% with T-47D breast; 85.5% in the assay with BT-549 breast; 90.7% with MDA-MB-435 melanoma; 91.3% with SW-620 colon; 75.5% in the assay on HCT-116 colon; 105% in the assay with HCC-2998 colon. The growth in the assay with KM12 colon was 99.6%.

In the case of `CCOC(=O)c1ccc2c(c1)c1c(C)c3cccnc3c(C)c1n2C`, the growth in the assay on T-47D breast was 44.9%; with BT-549 breast, 79.5%; in the assay on MDA-MB-435 melanoma it was 73.4%; in the assay on SW-620 colon it was 34%; in the assay on HCT-116 colon, 23%; in the assay with HCC-2998 colon, 86.9%. Further, the growth in the assay with KM12 colon was 61.4%.

Turning to `Nc1cc2c([nH]c[n+]2CC#CCCl)c(SCC#CCCl)n1`, the growth in the assay on T-47D breast is -60.1% (active); with BT-549 breast, -91.2% (active); in the assay on MDA-MB-435 melanoma it was -34.2% (active); in the assay with SW-620 colon, -27.2% (active); in the assay with HCT-116 colon, -98.6% (active); in the assay on HCC-2998 colon, -96.9% (active). Moreover, the growth with KM12 colon was -80.2% (active).

On to `O=c1c2sc3ncccc3c2nnn1-c1ccccc1`, for which the growth in the assay on T-47D breast is 85.4%; in the assay with BT-549 breast, 108%; in the assay with MDA-MB-435 melanoma, 101%; in the assay with SW-620 colon, 109%; in the assay on HCT-116 colon, 113%; with KM12 colon, 106%.

Consider `Clc1cc(Cl)cc(-c2ccc(-c3ccc(/C=N/NC4=NCCN4)cc3)s2)c1`, for which the growth is 56.4% in the assay with T-47D breast; 94.3% in the assay with BT-549 breast; 25.8% in the assay on MDA-MB-435 melanoma; -59.7% (active) in the assay with SW-620 colon; -10.4% (active) in the assay with HCT-116 colon; 19.3% in the assay on HCC-2998 colon. Also, the growth with KM12 colon was -2.85% (active).

With `Cc1ccc(S(=O)(=O)Nc2c(Br)cc(Br)cc2C(N)=O)cc1`, the growth was 101% with T-47D breast; 95.6% in the assay on BT-549 breast; 108% in the assay with MDA-MB-435 melanoma; 102% in the assay on SW-620 colon; 94.2% with HCT-116 colon; 106% in the assay with HCC-2998 colon. Besides, the growth in the assay with KM12 colon is 111%.

Turning to `N#Cc1c(-c2ccccc2)nc(SCC(=O)N2CCN(c3ccccc3)CC2)[nH]c1=O`, the growth with T-47D breast is 99.4%; with BT-549 breast, 91.2%; in the assay on MDA-MB-435 melanoma, 108%; with SW-620 colon it was 111%; with HCT-116 colon, 92.5%; in the assay on HCC-2998 colon, 103%. Besides, the growth in the assay on KM12 colon was 106%.

In the case of `CCOC(=O)c1ccc2c(c1)nc(-c1ccc(OCc3ccccc3)c(OC)c1)n2-c1cc(C(C)(C)C)[nH]n1`, the growth with T-47D breast was 65.5%; with BT-549 breast it was 98.6%; in the assay on MDA-MB-435 melanoma it was 85%; in the assay on SW-620 colon, 98%; in the assay with HCT-116 colon, 62.8%; with HCC-2998 colon it was 91%. Further, in the assay with KM12 colon, the growth is 69.3%.

Take `O=C(Nc1cccc(-n2cc(-c3ccncc3)c(-c3ccc(Cl)c(O)c3)n2)c1)Nc1ccc(Cl)c(C(F)(F)F)c1`: the growth with T-47D breast was -7.12% (active); in the assay on BT-549 breast, 1.33% (active); in the assay with MDA-MB-435 melanoma it was -31.3% (active); with SW-620 colon it was -19.7% (active); with HCT-116 colon, -51% (active); in the assay on KM12 colon, -27.3% (active).

As for `O=C(/C=C/c1cc(-c2ccc3c(c2)OCO3)n[nH]1)c1ccc2c(c1)OCO2`, the growth is 72.7% in the assay on T-47D breast; 88% in the assay on BT-549 breast; 99.7% in the assay on MDA-MB-435 melanoma; 93.8% with SW-620 colon; 92.7% in the assay on HCT-116 colon; 106% in the assay with HCC-2998 colon. Further, the growth with KM12 colon is 94.6%.

Regarding `O=C(Nc1cccc(-n2cc(-c3ccncc3)c(-c3ccc(Cl)c(O)c3)n2)c1)c1ccccc1`, the growth in the assay on T-47D breast is 73.9%; in the assay on BT-549 breast it was 83.4%; in the assay on MDA-MB-435 melanoma, 56.2%; in the assay on SW-620 colon, 76.9%; in the assay with HCT-116 colon, 57.8%; with HCC-2998 colon it was 76.8%. In addition, the growth in the assay with KM12 colon was 70.1%.

For the compound `CC1(C)C(=O)/C(=C\c2ccc(C(F)(F)F)cc2)C[C@]2(C)[C@H]3CC[C@@H]4[C@H]5[C@H](C(=O)/C=C/c6ccc(C(F)(F)F)cc6)CC[C@]5(CO)CC[C@@]4(C)[C@]3(C)CC[C@@H]12`, the growth is 76% with T-47D breast; 95.8% in the assay on BT-549 breast; 101% with MDA-MB-435 melanoma; 98.3% in the assay on SW-620 colon; 82.6% in the assay on HCT-116 colon; 101% with HCC-2998 colon. In addition, in the assay with KM12 colon, the growth is 99.2%.

On to `C=C1C(=O)O[C@H]2[C@H]1CC/C(COC(=O)NCc1ccccc1OC)=C\CC[C@@]1(C)O[C@@H]21`, for which the growth is 31.5% with T-47D breast; 26.7% in the assay with BT-549 breast; 44.4% with MDA-MB-435 melanoma; 0.256% (active) in the assay with SW-620 colon; -26.1% (active) in the assay on HCT-116 colon; 93.9% in the assay with HCC-2998 colon. In addition, in the assay with KM12 colon, the growth was 62.3%.

As for `CCC(=O)OC1=CN2C(=NC(c3ccc(N)cc3)=CC2c2cc(OC)c(OC)c(OC)c2)S1` (stereo unspecified), the growth was 58.2% with T-47D breast; 26.8% in the assay with BT-549 breast; 28.3% with SW-620 colon; 16.7% with MCF7 breast; 17.9% in the assay with HCT-116 colon; 89% in the assay on HCC-2998 colon. In addition, the growth in the assay with KM12 colon is 47.4%.

With `COc1cc(Nc2nc(N[C@H]3CCCC[C@@H]3N)nc3cc[nH]c(=O)c23)cc(OC)c1`, the growth was 83.6% in the assay with T-47D breast; -27% (active) in the assay with BT-549 breast; 33.4% in the assay with MDA-MB-435 melanoma; 14.2% in the assay on SW-620 colon; 7.88% (active) in the assay with HCT-116 colon; 32.1% in the assay on HCC-2998 colon. Besides, in the assay on KM12 colon, the growth was 7.39% (active).

Regarding `O=C(NS(=O)(=O)c1ccc2ccccc2c1)n1cc(-c2ccncc2)c(-c2ccc(Cl)c(O)c2)n1`, the growth with T-47D breast is 78.6%; with BT-549 breast it was 100%; in the assay with MDA-MB-435 melanoma, 51.6%; in the assay on SW-620 colon it was 95.2%; in the assay on HCT-116 colon it was 39.2%; with KM12 colon, 103%.
